Measured values: the supplement of paper PMC4840960
Where a name gives a salt, the structure may show the parent alone. ± gives the standard deviation of the averaged measurements.

Key:
[1] = test system: E18 rat cortical neuron-glia co-culture; experiment: fiber score / MBP score (myelination specific beyond OL differentiation) (ratio); higher = more myelination-specific MBP alignment; conditions: treatment time: 8 days (DIV5-DIV13)
Outline: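 Fiber score divided by MBP score is the read-out; fiber score is continuous MBP fiber length per Olig2+ nucleus, and MBP score is thresholded MBP area × intensity per Olig2+ nucleus. Primary E18 rat cortical co-cultures were dissociated with papain and seeded at 20,000 cells/well on poly-d-lysine/laminin 96-well plates. Library compounds at 1 or 5 µM were given in myelination medium from DIV5 to DIV13, after which cells were fixed in 4 % paraformaldehyde, immunostained for MBP and Olig2 with DAPI, and imaged in four 10X fields per well in duplicate wells.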

[2] = test system: E18 rat cortical neuron-glia co-culture; experiment: myelination (MBP fiber length per Olig2+ nucleus), % of 1 µM DAPT response (DMSO = 0) (% of DAPT); higher = more myelination, active = 50 or more; conditions: treatment time: 8 days (DIV5-DIV13)
Outline: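 Four 10X fields in each of duplicate wells were analysed after cultures were fixed in 4 % paraformaldehyde and immunostained for MBP and Olig2, with DAPI as the nuclear counterstain. The cultures were papain-dissociated primary E18 rat cortical co-cultures at 20,000 cells/well on poly-d-lysine/laminin 96-well plates, dosed with library compounds at 1 or 5 µM in myelination medium from DIV5 to DIV13. The myelination readout was continuous straight MBP fiber length per Olig2+ nucleus, with 0.1 % DMSO set to 0 and a 1 µM positive control set to 100.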

| SMILES | fiber score / MBP score ([1]; 1 µM) | fiber score / MBP score ([1]; 5 µM) | myelination ([2]; 1 µM) | myelination ([2]; 5 µM) |
| --- | --- | --- | --- | --- |
| CNC(=C[N+](=O)[O-])NCCSCc1csc(CN(C)C)n1 [Nizatidine] | 0.895 | 0.816 | -8.02 (inactive) | -29.5 (inactive) |
| NC(=O)OCC(COC(N)=O)c1ccccc1 [Felbamate] | 0.591 | 0.769 | -15.5 (inactive) | -10.2 (inactive) |
| CC(=O)CCCCn1c(=O)c2c(ncn2C)n(C)c1=O [Pentoxifylline] | 0.817 ± 0.062 | 0.839 ± 0.17 | -4.66 (inactive) | -23.8 (inactive) |
| O=C1CN(/N=C/c2ccc(-c3ccc([N+](=O)[O-])cc3)o2)C(=O)N1 [Dantrolene sodium salt dihydrate] | 0.33 | 0.372 | -11.8 (inactive) | -14.2 (inactive) |
| CCCc1cc(=O)[nH]c(=S)[nH]1 [Propylthiouracil] | 0.95 | 0.854 | -9.29 (inactive) | -11.9 (inactive) |
| CNC(=C[N+](=O)[O-])NCCSCc1ccc(CN(C)C)o1 [Ranitidine] | 0.594 | 1.03 | -19.6 (inactive) | -7.22 (inactive) |
| COc1ccccc1OCC(O)CN1CCN(CC(=O)Nc2c(C)cccc2C)CC1 (stereo unspecified) [Ranolazine] | 0.877 | 0.697 | -13.7 (inactive) | -22.5 (inactive) |
| CC(C)(C)NC(=O)[C@H]1CC[C@H]2[C@@H]3CC[C@H]4NC(=O)C=C[C@]4(C)[C@H]3CC[C@]12C [Finasteride] | 0.7 | 0.898 | -19.1 (inactive) | -10.7 (inactive) |
| O=c1[nH]c(=O)n([C@H]2C[C@H](O)[C@@H](CO)O2)cc1F [Floxuridine] | 1.49 | 1.71 | 286 | 367 (active) |
| Nc1ncn([C@@H]2O[C@H](CO)[C@@H](O)[C@H]2O)c(=O)n1 [Azacitidine] | 0.686 | 0.777 | 3.99 (inactive) | 12.8 (inactive) |
| CN(C)CCCSc1ccccc1NC(=O)/C=C/c1ccccc1 [Cinanserin] | 0.858 | 0.995 | -5.83 (inactive) | 9.08 (inactive) |
| C[C@H]1[C@H](OC(=O)CCC(=O)O)O[C@@H]2O[C@@]3(C)CC[C@H]4[C@H](C)CC[C@@H]1[C@@]24OO3 [Artesunate] | 0.652 | 1.2 | -34.4 (inactive) | 189 |
| CC(C)(C(=O)O)c1ccc(C(O)CCCN2CCC(C(O)(c3ccccc3)c3ccccc3)CC2)cc1 (stereo unspecified) [Fexofenadine] | 0.774 | 0.82 | 0.24 (inactive) | 0.141 (inactive) |
| Cc1cnc(NC(=O)C2=C(O)c3ccccc3S(=O)(=O)N2C)s1 [Meloxicam] | 0.958 | 1 | -0.993 (inactive) | 3.06 (inactive) |
| CCCc1c(OCCCCc2nnn[nH]2)ccc(C(C)=O)c1O | 0.683 | 1 | -11.5 (inactive) | 1.2 (inactive) |
| O=C1CC2(CCCC2)CC(=O)N1CCCCN1CCN(c2ncccn2)CC1 [Buspirone] | 0.713 | 0.313 | -14.9 (inactive) | -34 (inactive) |
| NC1CCN(c2cccc(Cl)n2)CC1 | 1.09 | 0.551 | 4.32 (inactive) | -35 (inactive) |
| CC1CCN(CCCC(=O)c2ccc(F)cc2)CC1 [Melperone hydrochloride] | 0.816 | 0.519 | -4.39 (inactive) | -12.5 (inactive) |
| COc1ccc(/C=C/C(=O)Nc2ccccc2C(=O)O)cc1OC [Tranilast] | 0.857 | 0.89 | -12.7 (inactive) | -4.27 (inactive) |
| OCCOCCN1CCN(C(c2ccccc2)c2ccc(Cl)cc2)CC1 (stereo unspecified) [Hydroxyzine pamoate salt] | 0.154 | 0.28 | -6.65 (inactive) | -24.4 (inactive) |
| O=C(C1CCCCC1)N1CC(=O)N2CCc3ccccc3C2C1 (stereo unspecified) [Praziquantel] | 1.03 | 0.947 | 7.75 (inactive) | -1.87 (inactive) |
| COc1ccc(CCN(C)CCCC(C#N)(c2ccc(OC)c(OC)c2)C(C)C)cc1OC (stereo unspecified) [Verapamil] | 0.856 | 0.533 | -27.2 (inactive) | -53.6 (inactive) |
| Nc1nc2c(ncn2COC(CO)CO)c(=O)[nH]1 [Ganciclovir] | 0.944 | 1 | -5.82 (inactive) | 7.82 (inactive) |
| CC(=O)O[C@]1(C(C)=O)CC[C@H]2[C@@H]3C=C(C)C4=CC(=O)CC[C@]4(C)[C@H]3CC[C@@]21C [Megestrol acetate] | 0.588 | 0.795 | -33.5 (inactive) | -31.3 (inactive) |
